Compound activity: PubChem BioAssay, National Center for Advancing Translational Sciences (NCATS)
Pf growth 96h: P. falciparum growth inhibition at 96 hour, primary screen for plastid delayed-death inhibitors | P. falciparum luciferase reporter growth, 96 h | Potency, µM (highest dose often 28.7 µM), inactives show top-dose activity change, negative = inhibition, actives largely listed as inhibitors | 320,000 tested, 6.9% active; further: potency means the concentration at half of the fitted maximal effect; on the % scale 0 is the no-effect control and ±100 the full control effect
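Erythrocytes infected with luciferase-expressing P. falciparum were dispensed at 2% hematocrit and 0.05% parasitemia (final), then incubated with compounds 96 hours at 37 C in 5% CO2. Luminescence after detection reagent addition reported growth.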
Cycloheximide cs: counter-screen for Shiga toxin inhibitors: cycloheximide protein synthesis inhibition; cell reporter, cycloheximide protein synthesis inhibition counterscreen; max response, %; 300,000 tested, 12% active; in the data active means max response mostly above about 13%, no sharp cut-off; inactive means mostly below about 14%; further: read at 38.3 µM for the half of the compounds with a filed dose; 0% is about no effect
LmPK inh: blocks Leishmania mexicana pyruvate kinase activity; Q27686; purified LmPK, Kinase-Glo ATP luminescence, 1 h; Potency, µM (series often up to 57.5 µM), for inactives: at the highest dose activity change, negative = inhibition, usual class: inhibitors; 290,000 tested, 0.37% active; AID 1721; further: potency means the concentration at half of the fitted maximal effect; on the % scale 0 is the no-effect control and ±100 the full control effect
Target sequence (Q27686 whole entry, looked up): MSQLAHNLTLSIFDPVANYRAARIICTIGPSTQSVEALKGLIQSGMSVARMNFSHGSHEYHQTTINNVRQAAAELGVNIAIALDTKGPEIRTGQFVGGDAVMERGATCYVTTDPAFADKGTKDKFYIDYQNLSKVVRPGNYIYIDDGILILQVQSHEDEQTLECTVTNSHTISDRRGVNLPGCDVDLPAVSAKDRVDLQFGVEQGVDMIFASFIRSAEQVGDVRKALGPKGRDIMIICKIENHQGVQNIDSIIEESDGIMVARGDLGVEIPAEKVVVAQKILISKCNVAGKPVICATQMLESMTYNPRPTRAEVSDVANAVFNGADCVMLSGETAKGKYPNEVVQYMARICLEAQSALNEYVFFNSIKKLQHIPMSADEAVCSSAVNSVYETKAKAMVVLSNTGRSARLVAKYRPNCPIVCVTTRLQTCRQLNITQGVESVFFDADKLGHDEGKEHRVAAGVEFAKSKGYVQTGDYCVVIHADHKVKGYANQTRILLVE
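In 50 mM imidazole pH 7.2 with 7 mM MgCl2, LmPK (0.1 nM) turned over PEP (0.5 mM) and ADP (0.1 mM) for 1 h at room temperature. Luciferase read-out of ATP.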
Shiga toxin inh: inhibitors of Shiga toxin in Vero cells; Vero cells, Shiga toxin protein synthesis inhibition reporter; inhibition, % at 38.7 µM; 290,000 tested, 9.2% active; in the data active means inhibition mostly above about 28%, no sharp cut-off; inactive means mostly below about 43%; further: 0% is about no effect
Pf growth 48h: inhibits P. falciparum growth in the first generation, 48 h. P. falciparum luciferase growth in erythrocytes, 48 h. 310,000 tested, 5.9% active. Potency, µM (doses to about 28.7 µM), without a hit: at the highest dose activity change, negative = inhibition, actives largely listed as inhibitors; further: potency means the concentration at half of the fitted maximal effect; on the % scale 0 is the no-effect control and ±100 the full control effect
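Luciferase-expressing parasites in RBCs, 2% Hct / 0.1% parasitemia final; RPMI 1640 + 0.5% Albumax; 37 C, 5% CO2, one generation; luminescence read-out, lower signal = inhibition.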
* hit, by the source's call; ? = inconclusive; . = not tested or not shown; [ ] = another dose, or the depositor's remark. In the library only some 22% were active in any assay of this set; here they are far more common. Unless noted, the call rests on the fitted dose curve; in most records, active means well fitted inhibition curve with a large enough effect; inconclusive means small, poorly fitted or top-dose-only effect, or another doubt; inactive means no such curve, though single readings can be large or run the other way.

SMILES | Pf growth 96h | Cycloheximide cs | LmPK inh | Shiga toxin inh | Pf growth 48h
O=C(Cn1ncc2c3ccccc3n(Cc3ccc(F)cc3)c2c1=O)N1CCC2(CC1)OCCO2 | ? | 1 | 0% | 13 | 12µM*
COc1cccc(/C=N/NC(=O)C(=O)NCc2ccco2)c1O | 0% | -1 | -3% | -5 | -25%
CCn1c(CCc2ccccc2)nc2ccccc21 | 0.13µM* | 32* | 1% | 27 | ?
O=C(N/N=C/c1cccnc1)c1ccccc1OCc1ccc(Cl)cc1 | -20% | 10 | -1% | -6 | ?
CCOC(=O)C1=C(COC(=O)Cc2ccccc2)NC(=O)NC1C (configuration not stated) | 16% | -3 | -6% | -29 | 16%
CCN(CC)CC(=O)Nc1ccc(C)cc1Br | . | 27* | -8% | 40* | 11%
COc1cc(Cl)c(S(=O)(=O)N2CCCC2)cc1Cl | ? | -5 | 1% | -3 | 25%
O=C(CN1CCN(c2cccc(C(F)(F)F)c2)CC1)N(C1CC1)C1CCS(=O)(=O)C1 (configuration not stated) | ? | . | . | . | -15%
COc1cc(C(=O)Nc2cc(-c3ccccc3)[nH]n2)cc(OC)c1OC | 4% | -3 | 3% | -6 | 12µM*
COc1ccc(C(=O)/C=C/c2ccccc2F)c(OC(=O)c2ccc([N+](=O)[O-])cc2)c1 | 0% | 49* | 2% | 60 | 4%
Cc1ccc(C(=O)CSc2ccc(-c3ccccc3)nn2)cc1 | 10% | 10 | 6% | 9 | 18%
COC(=O)[C@H](C)NC(=O)Nc1ccc(OC)c(OC)c1 | 22% | -2 | 1% | -2 | 25%
CCOC(=O)c1nn(-c2cccc(C)c2)c2nnc(Cc3ccc(C)cc3)c(=O)n12 | 46% | 10 | 5% | 9 | 51%
COCCNc1c(-c2cc3ccc(C)c(C)c3[nH]c2=O)nc2ccccn12 | -15% | 42* | 5% | 63* | 65%
COC(=O)c1sccc1NC(=O)NC1CCCCC1 | -7% | 47* | -13% | 31 | 74%
NC(=O)N/N=C/c1c(Sc2nnnn2-c2ccccc2)nc2ccccn2c1=O | ? | -3 | 1% | 18 | 4.7µM*
Nc1nc2c(Cl)ccc(Cl)c2s1 | 8.3µM* | -4 | -1%[11.5 µM] | 32 | ?
COc1ccccc1/C=C/C=N/NC(=O)c1ccccn1 | -2% | 23* | -19% | 56* | 358%
O=C1NC(=O)C(=Cc2ccc(-c3ccc(F)cc3O)o2)C(=O)N1 | 0% | 14* | -1% | 17 | -1%
Cc1ccc(O)c(C2=Nc3ccccc3N=C(c3cccc([N+](=O)[O-])c3)C2)c1 | -22% | 38* | -3% | 67* | ?
CCC(=O)N1CCN(c2ccc(NC(=O)COc3ccc(C)cc3C)cc2)CC1 | -19% | 1 | 1% | 24 | ?
COc1ccc(C2/C=C\CN([S+](=O)([O-])c3ccc4ccccc4c3)C(C)C(=O)N2Cc2ccc(F)cc2)cc1 (configuration not stated) | . | 84 | . | 149* | .
CCOc1ccccc1N1CCN(C(=O)C2=CC=CN3CCS(=O)(=O)N=C23)CC1 | -22% | . | . | . | -9%
CCc1ccc(NC(=O)NCc2ccc3c(c2)OCO3)cc1 | 9% | 13 | 1% | 7 | 34%
Cn1nnnc1Sc1c(Cl)cccc1[N+](=O)[O-] | ? | -7 | -2% | 17 | -12%
SMILES | Pf growth 96h | Cycloheximide cs | LmPK inh | Shiga toxin inh | Pf growth 48h
CCn1cnc2cc(NCc3ccc(Cl)cc3)ccc21 | -2% | 41* | -2% | 119* | 36%
CC(/C=N/NC(=O)c1cc(C(C)C)[nH]n1)=C\c1ccccc1 | -23% | -1 | 0% | 18 | -16%
Cc1ccnn1CCC(=O)N1CCCC(CCC(=O)NCc2ccccc2F)C1 (configuration not stated) | -12% | 2 | 4% | 15 | -1%
COc1ccc(Cl)cc1S(=O)(=O)NC(C)C(=O)NCc1ccncc1 (configuration not stated) | 0% | -5 | 3% | -9 | 22%
O/N=C/c1cn(-c2ccccc2)nn1 | 99% | 27* | -4% | 37 | 50%
COc1ccc(OC)c(NC(=O)Cn2c(C)nc3ccccc3c2=O)c1 | 1% | 32* | 1% | 82* | -15%
CCOC(=O)N1CCN(C(=O)CNC(=O)c2nn(-c3ccc(OC)cc3OC)c(=O)c3ccccc23)CC1 | 1µM* | 25* | 3% | 31* | ?
Cc1cccc(/C=N/n2c(COc3ccccc3)n[nH]c2=S)c1 | 29% | 9 | 0% | -5 | 17%
